# Sampled rows, rich in hits. Any-hit rate of the full collection: about 3%.
# ABHD5-PLIN5 inh = blocks binding of human ABHD5 to perilipin-5; hit rate 0.78% among 360,000; inhibition, % at 4 µM; Split G. princeps luciferase complementation, luminescence, 4 h; Q00G26+Q8WTS1; AID 602281;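 active means inhibition above the mean inhibition across every tested compound plus 3 SD, cut at about 22% in these data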;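 further: 0% = DMSO only wells and the 100% control is not disclosed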
# Target sequence (Q00G26 whole entry, looked up): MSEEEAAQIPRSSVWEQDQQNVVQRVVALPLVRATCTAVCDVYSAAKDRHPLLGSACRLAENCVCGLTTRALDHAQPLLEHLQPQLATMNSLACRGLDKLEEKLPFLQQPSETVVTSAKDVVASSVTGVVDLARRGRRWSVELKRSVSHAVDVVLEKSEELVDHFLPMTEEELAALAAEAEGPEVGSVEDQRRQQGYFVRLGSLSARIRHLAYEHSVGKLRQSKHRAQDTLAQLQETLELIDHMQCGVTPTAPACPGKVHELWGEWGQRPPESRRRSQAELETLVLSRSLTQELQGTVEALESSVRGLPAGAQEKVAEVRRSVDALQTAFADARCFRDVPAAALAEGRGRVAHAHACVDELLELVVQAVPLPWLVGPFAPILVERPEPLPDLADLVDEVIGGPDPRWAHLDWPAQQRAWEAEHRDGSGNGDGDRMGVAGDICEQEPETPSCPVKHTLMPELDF
# Target sequence (Q8WTS1 whole entry, looked up): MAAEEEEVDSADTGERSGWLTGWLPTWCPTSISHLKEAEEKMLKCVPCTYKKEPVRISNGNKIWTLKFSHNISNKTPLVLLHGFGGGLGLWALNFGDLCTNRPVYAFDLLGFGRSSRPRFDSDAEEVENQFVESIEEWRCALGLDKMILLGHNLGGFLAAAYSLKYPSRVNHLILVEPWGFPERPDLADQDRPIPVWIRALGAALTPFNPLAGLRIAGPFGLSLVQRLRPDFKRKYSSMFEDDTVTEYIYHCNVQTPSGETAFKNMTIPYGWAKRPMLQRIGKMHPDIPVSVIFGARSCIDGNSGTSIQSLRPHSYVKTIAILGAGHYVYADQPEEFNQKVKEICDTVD
# KKLEB cytotox = counter-screen for CF NF-kB inhibitors: cytotoxicity; KKLEB CF airway cells viability, ATPlite luminescence, overnight; active compounds read low; cells stimulated with P. aeruginosa culture filtrate; activity change (cytotoxicity), % at 5 µM; hit rate 0.36% among 360,000;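 active means corrected activity change at or below -50% at 5 µM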
# Peg3 prom inh-1 = inhibitors of Peg3 promoter. inhibition, % at 20 µM. HeLa PEG-Prom luciferase reporter, luminescence, overnight. hit rate 1.7% among 360,000;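 active means inhibition of at least 50% at 20 µM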
# HIF-2a block = HIF-2a inhibition | 786-0 RCC cells HIF-2a reporter, luciferase luminescence, overnight | inhibition, % at 18.8 µM | hit rate 0.72% among 360,000;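 active means inhibition of the luminescence signal of 40% or more relative to plate controls, in a single-dose primary screen at 18.75 µM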
# TRPM1 prom inh = inhibitors of MITF-driven TRPM1 promoter in melanoma cells. AID 488899. hit rate 0.83% among 330,000. SK-MEL-5 TRPM1 promoter luciferase, 24 h. inhibition, % at 12.5 µM;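 active means mean inhibition across replicates of 60% or more, whatever share of single replicates reaches that level; inconclusive means some that reach 60%, reason not given; inactive means mean inhibition across replicates below 60%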
# CF NFkB inh = inhibitors of cystic fibrosis induced NF-kB | KKLEB NF-kB-GFP reporter, PAF-induced, GFP fluorescence overnight | inhibition, % at 5 µM | hit rate 0.86% among 360,000 | AID 588850;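 active means at least 50% inhibition at 5 µM, scaled per plate between neutral and stimulator controls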;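 further: PAF is a Pseudomonas aeruginosa culture filtrate used as stimulus; plate controls were PAF-stimulated DMSO wells for no effect and unstimulated DMSO wells for full effect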
# Peg3 prom inh-2 = Peg3 promoter inhibition confirmation; inhibition, % at 20 µM; hit rate 84% among 1,300; shares compounds with Peg3 prom inh-1; HeLa PEG-Prom luciferase reporter, luminescence, overnight;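 active means at 20 µM dose, 40% or more inhibition averaged across four replicates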
# Starred values were filed as active, the others as inactive; ? = inconclusive; / = no result shown.
SMILES,ABHD5-PLIN5 inh,KKLEB cytotox,Peg3 prom inh-1,HIF-2a block,TRPM1 prom inh,CF NFkB inh,Peg3 prom inh-2
CN1CCN(c2ccc(NC(=O)N3CCc4ccccc43)cc2)CC1,-5,-20,58*,27,?,6,51*
CC(=O)c1ccc(Nc2nc(C(N)Cc3ccc(Cl)cc3)cs2)cc1 (stereo unspecified),9,-17,56*,1,/,-19,72*
Cc1ccc(C)c(S(=O)(=O)N2CCN(C(=O)CN3C(=O)C4CC=CCC4C3=O)CC2)c1 (stereo unspecified),-4,-14,7,6,1,12,/
CC1(C(=O)NCc2cccc3ccccc23)CCN1C(=O)Cc1ccc(-c2ccccc2)cc1 (stereo unspecified),9,-11,53*,-1,/,-19,51*
Cc1ccc(-c2cc(C(=O)Nc3nccs3)c3ccccc3n2)c(C)c1,1,-6,91*,10,1,-36,61*
CC(C)c1ccc(/C=C2\Oc3c(ccc(O)c3CN3CCN(C)CC3)C2=O)cc1,11,-4,-1,12,-17,1,/
Cc1cccc(OCC(=O)NCC(=O)N/N=C/c2cc(Br)cc(Br)c2O)c1,4,0,57*,14,9,9,63*
CCCCn1c(=N)n(CC(O)COc2ccccc2)c2ccccc21 (stereo unspecified),-1,-5,32,20,13,3,/
CCOc1ccc(N2C(=O)C3ON(C)C(c4ccc([N+](=O)[O-])cc4)C3C2=O)cc1 (stereo unspecified),-5,9,-1,14,0,2,/
COc1ccc2c(c1)sc1nc(-c3ccccc3)cn12,-9,-96*,85*,78*,91*,22,74*
COc1ccccc1-c1cc(C(F)(F)F)c(C#N)c(=O)[nH]1,-5,-1,-1,7,9,7,/
CCN1CCc2c(sc(NC(=O)c3ccc(S(=O)(=O)N4CCOCC4)cc3)c2C(N)=O)C1,1,3,5,12,-2,-42,/
COc1ccc(-c2cc3c(=O)n(CC(=O)NCc4ccc(F)cc4)ncn3n2)cc1,-1,-31,-43,-21,/,33,/
CCN(CC(=O)NCc1ccc(Cl)cc1)C(=O)C(C)Sc1ccccc1 (stereo unspecified),0,-12,20,10,15,2,/
Cc1[nH]c2ccccc2c1C(=O)CSc1ccccc1,-5,0,-126,-172,-14,-4,/
CCCC(=O)NC(c1ccc(N(C)C)cc1)c1ccc2cccnc2c1O (stereo unspecified),20,-3,57*,8,73*,16,68*
Cc1nc(-c2ccc(F)cc2)c(CC(=O)N(C)CC(=O)Nc2ccc(Cl)c(C(F)(F)F)c2)s1,-7,-26,58*,8,-3,19,56*
OC/C(Br)=C(\Br)CO,11,3,-3,4,0,7,/
CC(=O)COc1cc2c(-c3cc4ccccc4o3)cc(=O)oc2cc1C,-4,2,56*,4,-8,-193,36
C[C@@H](C(=O)NCCc1ccccc1)N1C(=O)N2CCc3c([nH]c4ccccc34)[C@@]2(C)C1=O,-10,-3,-19,-28,10,6,/
CCc1ccn2cc(-c3ccc4c(c3)OCO4)nc2c1,0,-76*,84*,60*,65*,-16,72*
Cn1cncc1C#Cc1c(C=O)n(C)c2ccccc12,13,5,16,12,-6,-32,/
CC(=O)OCC(=O)Nc1ccc([N+](=O)[O-])cc1Cl,0,-1,3,10,-2,-23,/
COCOCCn1cc(CN2CCS(=O)(=O)N(Cc3ccc(-c4ccc(Cl)c(Cl)c4)cc3)C(C(C)C)C2=O)nn1 (stereo unspecified),12,-7,61*,-50,/,8,46*
CCOC(=O)C1=C(COC(=O)c2ccc3ccccc3c2O)NC(=O)NC1C (stereo unspecified),-7,-11,21,1,8,23,/
SMILES,ABHD5-PLIN5 inh,KKLEB cytotox,Peg3 prom inh-1,HIF-2a block,TRPM1 prom inh,CF NFkB inh,Peg3 prom inh-2
Cc1ccc(C(=O)c2no[n+]([O-])c2C(=O)c2ccc(C)cc2)cc1,0,-76*,107*,-40,79*,100*,100*
COc1cccc(CNC(=O)c2ccc(OCC(=O)N3CCOCC3)c(OC)c2)c1,1,-6,-1,13,-2,6,/
O/N=C(\c1ccc(Cl)cc1Cl)c1ncc(C(F)(F)F)cc1Cl,-28,6,57*,16,-7,2,47*
Nc1ccc(-c2nc3ccc(C(=O)O)cc3s2)cc1,1,3,101*,88*,115*,8,94*
Cc1cccc(C(C#N)c2nc3ccccc3nc2C(F)(F)F)c1 (stereo unspecified),-3,-8,21,9,-5,13,/
c1ccc(CN=C(NCc2ccccc2)NCc2ccccc2)cc1,2,-7,90*,10,16,2,88*
NC(N)=N/N=C/c1cccc(Cl)c1Cl,12,-11,76*,-7,-8,-1,80*
Cn1c(SCC(=O)NNC(=O)Cc2ccccc2)nc2ccccc2c1=O,3,10,22,21,5,-12,/
Cc1c(CCOC(=O)C23CC4CC(CC(C)(C4)C2)C3)sc[n+]1CC(=O)c1ccccc1,14,-14,54*,15,3,4,91*
CCOc1cc(/C=N/Nc2nc(-c3cccc(S(=O)(=O)N4CCCC4)c3)cs2)ccc1O,12,23,52*,9,2,-16,47*
CCCCn1c(=NC(=O)c2cccnc2)c(C(=O)OCC)cc2c(=O)n3ccccc3nc21,-5,3,29,16,-2,-18,/
O=S(=O)(/N=C(/Sc1ccccc1)c1ccccc1)c1ccccc1,7,-5,60*,22,?,-6,75*
COc1cccc(CN2CCC(C)(Oc3cccc(Cl)c3)C2)c1OC (stereo unspecified),3,-2,-11,-1,/,-3,/
NC(COCc1ccccc1)c1csc(Nc2cc(Oc3ccccc3)ncn2)n1 (stereo unspecified),7,-3,7,7,/,-2,/
CCN1CCc2c(sc(NC(=O)c3ccc(S(=O)(=O)N4CCCCCC4)cc3)c2C(=O)NC)C1,3,6,71*,16,67*,5,62*
O=C(NCc1ccccc1)C(c1cccc2ccccc12)n1c(=O)c(-c2ccccc2)nc2ccccc21 (stereo unspecified),8,/,/,17,/,/,/

# Assay outcomes deposited in PubChem by several laboratories.
